# Results from PubChem BioAssay.
# Inconclusive results are not listed. Calls of active or inactive are those of the source.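 The calls were made as follows, unless noted: active = normalized viability below 100% at a tested concentration; inactive = the rest.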
# Tests used:
# [1] = viability loss in pontine glioma line – cell-based, SU-DIPG-XVII, MIPE5.0, CellTiter-Glo, qHTS, dose response (AID 1347060; cut-off not given, nearly all actives have AC50 up to about 26 µM;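 as to AC50: cells exposed to compound for 48 hours before viability readout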); settings: CellTiter-Glo ATP luminescence
# [2] = viability loss in pontine glioma line – cell-based, SU-DIPG-XIII, MIPE5.0, CellTiter-Glo, qHTS, dose response (AID 1347064; cut-off not given, nearly all actives have AC50 up to about 23 µM;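 as to AC50: cells exposed to compound for 48 hours before the viability read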); settings: CellTiter-Glo ATP luminescence
# [3] = viability loss in pontine glioma line – cell-based, SU-DIPG-XXV, MIPE5.0, CellTiter-Glo, qHTS, dose response (AID 1347065; cut-off not given, nearly all actives have AC50 up to about 26 µM;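 also: cells exposed to compound for 48 hours before ATP readout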); settings: CellTiter-Glo ATP luminescence
# [4] = JHH-DIPG-1 glioma cell viability, MIPE5.0 library, CellTiter-Glo luminescence, qHTS (AID 1347067; cut-off not given, nearly all actives have AC50 up to about 26 µM;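 also: cells exposed to compound for 48 hours before readout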); settings: JHH-DIPG-1 glioma viability, CellTiter-Glo ATP luminescence
# [5] = viability loss with induced miR-34 in A549 – imaging, A549 dox-inducible miR-34, nuclei and caspase counts, primary screen (AID 1347080;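 active = compounds whose cell count with miR-34 switched on is under 0.7 times the count with it off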); settings: A549 miR-34 inducible, Hoechst nuclei count, 48 h
# [6] = MELAS cybrid and Rieske KO viability enhancers – cell-based, MELAS cybrids, Rieske KO mouse fibroblasts, CellTiter-Glo, primary screen (AID 1508586;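 active = mean z-score across replicates of 1.96 or higher in either the MELAS or the Rieske mutant cell line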;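 also: z relative to plate mean and SD of compound and empty wells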); settings: low glucose
# [7] = growth inhibition of DIPG cells – cell-based, MIPE5.0 library, qHTS (AID 1347068; cut-off not given, nearly all actives have IC50 up to about 30 µM); settings: SU-DIPG-XXV viability
# [8] = drug combination growth inhibition, ovarian cancer – cell-based, oncology-focused library, rucaparib conditional, profiling panel (AID 1508598); settings: patient-derived ovarian cancer cells, CellTiter-Glo viability, 144 h, stronger effect = lower value
# [9] = stronger effect = lower value, cell number ratio, induced over uninduced
# [10] = measured here: relative caspase fold change +Dox/-Dox
# [11] = measured here: total cells with miR-34 induction, stronger effect = lower value
# [12] = measured here: total cells without miR-34 induction
# [13] = MELAS cybrid survival, CellTiter-Glo 48 h, stronger effect = higher value
# [14] = Rieske KO mouse fibroblast survival, CellTiter-Glo 72 h
smiles,measurement,setting,value
O=C(NOCC(O)CO)c1ccc(F)c(F)c1Nc1ccc(I)cc1F (centres undefined),AC50,[1],417 nM (active)
same,AC50,[2],525 nM (active)
same,AC50,[3],934 nM (active)
same,AC50,[4],166 nM (active)
same,fold change,[5]; [9],1.1 (inactive)
same,fold change,[5]; [10],0.559
same,cell count,[5]; [11],2790
same,cell count,[5]; [12],2520
same,z-score,[6]; [13],-0.718 (inactive)
same,z-score,[6]; [14],-0.702
CC(C)(O)c1coc(S(=O)(=O)NC(=O)Nc2c3c(cc4c2CCC4)CCC3)c1,outcome,[1],inactive
same,outcome,[2],inactive
same,outcome,[3],inactive
same,outcome,[7],inactive
Cc1nc2c(-c3cnc(N)nc3)nc(N3CCOCC3)nc2n1C(C)C,AC50,[1],742 nM (active)
same,AC50,[2],1050 nM (active)
same,AC50,[3],332 nM (active)
same,AC50,[4],742 nM (active)
same,fold change,[5]; [9],0.815 (inactive)
same,fold change,[5]; [10],0.682
same,cell count,[5]; [11],1980
same,cell count,[5]; [12],2430
same,z-score,[6]; [13],5.52 (active)
same,z-score,[6]; [14],-0.403
same,viability,"[8]; at 0.000305 µM, OCI-C5x cells, with rucaparib 10 µM, 100% = cells with rucaparib alone",117% (inactive)
same,viability,"[8]; at 0.000305 µM, OCI-C5x cells, without rucaparib",112% (inactive)
same,viability,"[8]; at 0.000305 µM, OCI-P5x cells, with rucaparib 20 µM, 100% = cells with rucaparib alone",108% (inactive)
same,viability,"[8]; at 0.000305 µM, OCI-P5x cells, without rucaparib",109% (inactive)
same,viability,"[8]; at 0.00122 µM, OCI-C5x cells, with rucaparib 10 µM, 100% = cells with rucaparib alone",120% (inactive)
same,viability,"[8]; at 0.00122 µM, OCI-C5x cells, without rucaparib",120% (inactive)
same,viability,"[8]; at 0.00122 µM, OCI-P5x cells, with rucaparib 20 µM, 100% = cells with rucaparib alone",95.6% (active)
same,viability,"[8]; at 0.00122 µM, OCI-P5x cells, without rucaparib",109% (inactive)
same,viability,"[8]; at 0.00488 µM, OCI-C5x cells, with rucaparib 10 µM, 100% = cells with rucaparib alone",120% (inactive)
same,viability,"[8]; at 0.00488 µM, OCI-C5x cells, without rucaparib",116% (inactive)
same,viability,"[8]; at 0.00488 µM, OCI-P5x cells, with rucaparib 20 µM, 100% = cells with rucaparib alone",92.3% (active)
same,viability,"[8]; at 0.00488 µM, OCI-P5x cells, without rucaparib",113% (inactive)
same,viability,"[8]; at 0.0195 µM, OCI-C5x cells, with rucaparib 10 µM, 100% = cells with rucaparib alone",111% (inactive)
same,viability,"[8]; at 0.0195 µM, OCI-C5x cells, without rucaparib",114% (inactive)
same,viability,"[8]; at 0.0195 µM, OCI-P5x cells, with rucaparib 20 µM, 100% = cells with rucaparib alone",90.3% (active)
same,viability,"[8]; at 0.0195 µM, OCI-P5x cells, without rucaparib",108% (inactive)
same,viability,"[8]; at 0.0781 µM, OCI-C5x cells, with rucaparib 10 µM, 100% = cells with rucaparib alone",98.8% (active)
same,viability,"[8]; at 0.0781 µM, OCI-C5x cells, without rucaparib",116% (inactive)
same,viability,"[8]; at 0.0781 µM, OCI-P5x cells, with rucaparib 20 µM, 100% = cells with rucaparib alone",77.8% (active)
same,viability,"[8]; at 0.0781 µM, OCI-P5x cells, without rucaparib",97.3% (active)
same,viability,"[8]; at 0.313 µM, OCI-C5x cells, with rucaparib 10 µM, 100% = cells with rucaparib alone",102% (inactive)
same,viability,"[8]; at 0.313 µM, OCI-C5x cells, without rucaparib",103% (inactive)
same,viability,"[8]; at 0.313 µM, OCI-P5x cells, with rucaparib 20 µM, 100% = cells with rucaparib alone",68.3% (active)
same,viability,"[8]; at 0.313 µM, OCI-P5x cells, without rucaparib",76.9% (active)
same,viability,"[8]; at 1.25 µM, OCI-C5x cells, with rucaparib 10 µM, 100% = cells with rucaparib alone",69.8% (active)
same,viability,"[8]; at 1.25 µM, OCI-C5x cells, without rucaparib",54.3% (active)
same,viability,"[8]; at 1.25 µM, OCI-P5x cells, with rucaparib 20 µM, 100% = cells with rucaparib alone",37.6% (active)
same,viability,"[8]; at 1.25 µM, OCI-P5x cells, without rucaparib",34.8% (active)
same,viability,"[8]; at 5 µM, OCI-C5x cells, with rucaparib 10 µM, 100% = cells with rucaparib alone",34.3% (active)
same,viability,"[8]; at 5 µM, OCI-C5x cells, without rucaparib",32.9% (active)
same,viability,"[8]; at 5 µM, OCI-P5x cells, with rucaparib 20 µM, 100% = cells with rucaparib alone",13.7% (active)
same,viability,"[8]; at 5 µM, OCI-P5x cells, without rucaparib",14.6% (active)
Cc1ccc(-c2nc(N)nc3c2nnn3Cc2cccc(CO[C@H]3CCOC3)n2)o1,outcome,[1],inactive
same,outcome,[2],inactive
same,outcome,[3],inactive
same,outcome,[7],inactive
COc1cccc(OCCCN)c1-c1cc(Nc2cnc(C#N)cn2)n[nH]1,AC50,[1],33.2 nM (active)
same,AC50,[2],74.2 nM (active)
same,AC50,[3],59 nM (active)
same,outcome,[7],inactive
